Here are results for eight compounds from PubChem BioAssay (NCI).

Structures are written as SMILES. This is part of a sample that, as a whole, favours compounds with a hit. Of some 83,000 tested, about 20% had one in any assay.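 Cell lines were cultured in 96-well plates, exposed to a single compound concentration, and assessed for percent growth 48 hours later.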 Values without a mark were called inactive. The source made the active and inactive calls. Rule for the calls: active = growth percent below 10; inactive = the rest.

Test systems include NCI-H23 lung; NCI-H226 lung; NCI-H322M lung; HOP-62 NSCLC; NCI-H460 lung; HOP-92 NSCLC; NCI-H522 lung; A549/ATCC NSCLC; 786-0 renal; COLO 205 colon; DU-145 prostate; MALME-3M melanoma; MDA-MB-231 breast; RXF 393 renal; SF-268 CNS; SF-295 CNS; SF-539 CNS; UACC-257 melanoma; M14 melanoma.
What all share (test): NCI-60 one-dose screen, 48 h (100 = growth as untreated, 0 = no growth, -100 = all killed)
Details in all cases: 10 µM unless noted

Turning to `COc1ccc(C(=O)CC#N)cc1`, the growth is 107% with NCI-H23 lung; 98% in the assay on NCI-H226 lung; 120% in the assay on NCI-H322M lung; 122% in the assay with HOP-62 NSCLC; 108% in the assay on NCI-H460 lung; 119% in the assay with HOP-92 NSCLC. The growth was 113% in the assay on NCI-H522 lung; 104% with A549/ATCC NSCLC; 107% with 786-0 renal; 117% with COLO 205 colon; 107% with DU-145 prostate; 123% in the assay with MALME-3M melanoma. The growth in the assay with MDA-MB-231 breast is 96.8%; with RXF 393 renal it was 106%; in the assay on SF-268 CNS, 107%; in the assay on SF-295 CNS, 131%; with SF-539 CNS it was 121%; in the assay on UACC-257 melanoma it was 102%. In addition, the growth in the assay on M14 melanoma is 110%.
Consider `Cc1ccc(C(=O)/C(=C\c2ccc([N+](=O)[O-])cc2)S(=O)Cc2ccc(F)cc2)cc1` (configuration not stated), for which the growth is 31.6% with NCI-H23 lung; 41.5% with NCI-H226 lung; 72.6% in the assay with NCI-H322M lung; 21.5% with HOP-62 NSCLC; 15% in the assay with NCI-H460 lung; 27.2% with HOP-92 NSCLC. The growth is -12% (active) in the assay with NCI-H522 lung; 73.2% with A549/ATCC NSCLC; -66.1% (active) with 786-0 renal; 2.86% (active) with COLO 205 colon; 18.6% in the assay on DU-145 prostate; -3.22% (active) in the assay with MALME-3M melanoma. Further, the growth in the assay on MDA-MB-231 breast is 11%; with RXF 393 renal, -80% (active); with SF-268 CNS, 19.5%; in the assay with SF-295 CNS, 62.5%; in the assay on SF-539 CNS, 15.4%; in the assay with UACC-257 melanoma, 91.6%. The growth in the assay on M14 melanoma was 28.2%.
Consider `Cc1nc2sccn2c1-c1cn2ccsc2n1`, for which the growth in the assay with NCI-H23 lung was 60.2%; in the assay with NCI-H226 lung, 84.3%; with NCI-H322M lung, 82.7%; with HOP-62 NSCLC, 90.7%; in the assay on NCI-H460 lung, 65.9%; with HOP-92 NSCLC it was 69.6%. The growth in the assay with NCI-H522 lung is 89.2%; in the assay on A549/ATCC NSCLC it was 98.9%; with 786-0 renal, 95.8%; in the assay with COLO 205 colon, 87.2%; in the assay on DU-145 prostate, 76.3%; in the assay with MALME-3M melanoma, 77.7%. For the same compound, the growth with MDA-MB-231 breast was 81.3%; with RXF 393 renal it was 77.5%; in the assay with SF-268 CNS it was 102%; with SF-295 CNS, 89.9%; in the assay on SF-539 CNS, 90.5%; in the assay on UACC-257 melanoma, 91%. Besides, the growth in the assay with M14 melanoma is 93.7%.
For the compound `COc1cc(C2C3=C(COC3=O)N(CCO)c3cc4c(cc32)OCO4)cc(OC)c1OC` (configuration not stated), the growth in the assay on NCI-H23 lung was 12.2%; with NCI-H226 lung it was 6.36% (active); in the assay with NCI-H322M lung, 50.3%; in the assay with HOP-62 NSCLC, 12.6%; in the assay on NCI-H460 lung, -54.3% (active); in the assay with HOP-92 NSCLC, 52.1%. Further, the growth is -13% (active) in the assay with NCI-H522 lung; 30.8% in the assay with A549/ATCC NSCLC; 9.85% (active) in the assay with 786-0 renal; -84.3% (active) with COLO 205 colon; 5.4% (active) in the assay with DU-145 prostate; 56.3% in the assay with MALME-3M melanoma. In addition, the growth is -1.03% (active) in the assay with MDA-MB-231 breast; -5.54% (active) with RXF 393 renal; 41.3% in the assay on SF-268 CNS; 21.4% with SF-295 CNS; -51.6% (active) in the assay on SF-539 CNS; 60.8% in the assay with UACC-257 melanoma. In addition, the growth in the assay on M14 melanoma is -19.6% (active).
Take `Cc1cc2c(c(C)c1Cl)C(=O)/C(=C/c1ccc(O)c(O)c1)O2`: the growth is 94.6% with NCI-H23 lung; 92.9% in the assay with NCI-H226 lung; 104% in the assay on NCI-H322M lung; 90.5% in the assay with HOP-62 NSCLC; 99.9% in the assay on NCI-H460 lung; 90.2% in the assay on HOP-92 NSCLC. Moreover, the growth in the assay on NCI-H522 lung was 87.3%; with A549/ATCC NSCLC it was 97.8%; in the assay on 786-0 renal, 107%; with COLO 205 colon, 114%; with DU-145 prostate, 109%; with MALME-3M melanoma it was 111%. The growth is 91.3% in the assay on MDA-MB-231 breast; 113% in the assay with RXF 393 renal; 108% in the assay with SF-268 CNS; 103% in the assay with SF-295 CNS; 100% in the assay with SF-539 CNS; 97.7% in the assay on UACC-257 melanoma. The growth in the assay on M14 melanoma was 95.2%.
On to `O=[N+]([O-])c1ccc(N=Nc2cc(S(=O)(=O)O)c3cccc(S(=O)(=O)O)c3c2O)cc1`, for which the growth was 103% with NCI-H23 lung; 105% in the assay on NCI-H226 lung; 80.7% in the assay on NCI-H322M lung; 107% in the assay with HOP-62 NSCLC; 116% in the assay with NCI-H460 lung; 87.8% with HOP-92 NSCLC. Besides, the growth in the assay with NCI-H522 lung is 110%; in the assay with A549/ATCC NSCLC it was 114%; with 786-0 renal, 114%; in the assay with COLO 205 colon it was 127%; with DU-145 prostate, 132%; in the assay on MALME-3M melanoma, 84.5%. In addition, the growth in the assay on MDA-MB-231 breast is 112%; in the assay with RXF 393 renal, 121%; in the assay on SF-268 CNS it was 115%; in the assay on SF-295 CNS, 125%; in the assay with SF-539 CNS it was 104%; in the assay with UACC-257 melanoma, 113%. Also, in the assay on M14 melanoma, the growth was 97.6%.
With `CCCCCCCC(=O)OCC/C=C/C1OC1C1OC(=O)/C=C\C=C\C(=O)N(C(C)=O)C(=O)/C=C(/C)CCC2OC2C1OC(=O)NC(C)=O` (configuration not stated), the growth is 84.6% with NCI-H23 lung; 81.1% in the assay on NCI-H226 lung; 111% in the assay with NCI-H322M lung; 79.8% with HOP-62 NSCLC; 82.4% in the assay with NCI-H460 lung; 53.3% in the assay on HOP-92 NSCLC. Moreover, the growth was 57.1% in the assay on NCI-H522 lung; 95.1% with A549/ATCC NSCLC; 21.3% with 786-0 renal; 62.3% in the assay with COLO 205 colon; 84.3% with DU-145 prostate; 123% with MALME-3M melanoma. The growth with MDA-MB-231 breast was 73.9%; with RXF 393 renal it was 78.7%; in the assay with SF-268 CNS it was 93.4%; in the assay on SF-295 CNS, 90.9%; with SF-539 CNS, 25.9%; with UACC-257 melanoma, 84.2%. The growth in the assay with M14 melanoma was 81.7%.
Turning to `C=C1C(=O)O[C@H]2[C@H]1CC/C(CNS(=O)(=O)c1cccc3ccccc13)=C\CC[C@@]1(C)O[C@@H]21`, the growth with NCI-H23 lung was 57.9%; in the assay on NCI-H226 lung, 57.8%; in the assay with NCI-H322M lung, 91.2%; in the assay with HOP-62 NSCLC, 94.9%; in the assay with NCI-H460 lung, 73.8%; in the assay with HOP-92 NSCLC it was 12.1%. Moreover, the growth in the assay with NCI-H522 lung is -63.9% (active); in the assay with A549/ATCC NSCLC, 83.5%; in the assay with 786-0 renal it was 26.1%; in the assay with COLO 205 colon, 8.89% (active); in the assay on DU-145 prostate, 25.5%; in the assay on MALME-3M melanoma, -18.4% (active). In addition, the growth in the assay with MDA-MB-231 breast was 43.6%; in the assay with RXF 393 renal, -14.9% (active); in the assay with SF-268 CNS it was 58%; with SF-295 CNS, 82.2%; in the assay with SF-539 CNS, 49.2%; with UACC-257 melanoma it was 70.4%. For the same compound, the growth in the assay on M14 melanoma is 31.7%.
